Experimental data: PubChem BioAssay (Tox21)
Inconclusive results are not listed. Entries that show only a call come without a potency. Calls of active or inactive are those of the source. Calls follow the shape of the dose curve; as a rule, active = well fitted activation curve with a large enough effect in the repeat runs; inconclusive = weak or mixed curves; inactive = flat fitted curve, though single readings scatter.

test: A CellTox Green Cytotoxicity Assay to monitor cytotoxicity in HEK293 cells - 8 hour (AID 1224884); details: CellTox Green fluorescence; series mostly up to 76.8 µM; also: nearly all actives have a fitted effect of over 35% in size
Source text: National Center for Advancing Translational Sciences [NCATS]
NIH Chemical Genomics Center [NCGC]
U.S. Environmental Protection Agency [EPA]
National Institutes of Environmental Health Sciences [NIEHS]
National Toxicology Program [NTP]
Cell-based models are critical for drug discovery. Determining the natural cytotoxic effects resulting from test compounds is an essential research activity. A CellTox Green Cytotoxicity Assay to monitor cytotoxicity in real time of continues cell culture during 40 hours of the compound treatment was used to screen Tox21 10K library compounds in Hek293 cells. CellTox Green Cytotoxicity Assay is a nonlytic, homogeneous, biofluorescent method to measure cytotoxicity in cell culture after experimental manipulation. The assay system uses a proprietary asymmetric cyanine dye that is excluded from viable cells but preferentially stains the dead cell's DNA. […] Viable cells produce no appreciable increases in fluorescence. Therefore, the fluorescence signal produced by the binding interaction with dead cell DNA is proportional to cytotoxicity.
The mixture of Hek293 cell suspension and reagents were dispensed at 600cells/6 ul/well in 1536-well tissue culture treated black solid bottom plates using a Multidrop dispenser. After the assay plates were incubated at a 37 C/5% CO2 incubator for 5 hours, 23 nL of compounds dissolved in DMSO, positive and negative controls was transferred to the assay plate by a pintool work station. The plates were incubated at 37 C for 40 hours. The fluorescence intensity were measured at 0h, 8h, 16h, 24h, 32h and 40h time points using ViewLux plate reader during compound treatment.
Potency is read from the fitted curve at half-maximal effect.

Structure (SMILES)	Potency
O=C(C(Cl)(Cl)Cl)C(Cl)(Cl)Cl	inactive
Brc1ccc(Oc2ccccc2)cc1	inactive
Brc1ccccc1	inactive
OC(c1ccc(Cl)cc1)(c1ccc(Cl)cc1)c1cccnc1	inactive
CN(C)c1ccc(N(C)C)cc1	inactive
COP(=S)(OC)Oc1ccc([N+](=O)[O-])cc1Cl	inactive
CCCCNP(N)(N)=S	inactive
ClP(Cl)(Cl)(Cl)Cl	inactive
O=C1C(=O)c2cccc3cccc1c23	inactive
O=C(CBr)OCc1ccccc1	inactive
O=C(O)C(F)(F)C(F)(F)C(F)(F)C(F)(F)C(F)(F)C(F)(F)C(F)(F)C(F)(F)C(F)(F)C(F)(F)F	inactive
O=NN1CCNCC1	inactive
Cn1sc(Cl)cc1=O	inactive
CCC(C)(NC(=O)c1cc(Cl)c(C)c(Cl)c1)C(=O)CCl (stereo not given)	inactive
COc1nn(CSP(=S)(OC)OC)c(=O)s1	inactive
CC1C(=O)C[C@]2(C(C)C)C[C@H]12 (stereo not given in full)	inactive
CCOC(=O)COc1cc(-c2nn(C)c(OC(F)F)c2Cl)c(F)cc1Cl	inactive
Cc1ccccc1C(=O)Nc1cccc(OC(C)C)c1	inactive
COc1c(C(C)(C)C)cc([N+](=O)[O-])c(C)c1[N+](=O)[O-]	inactive
CCCN(CCCl)c1c([N+](=O)[O-])cc(C(F)(F)F)cc1[N+](=O)[O-]	inactive

Structure (SMILES)	Potency
CCOP(=S)(OCC)SCSCC	inactive
c1ccoc1	inactive
O=C1CN=C(c2ccccc2)c2cc(Cl)ccc2N1CC1CC1	inactive
CCc1ccc(C(=O)NN(C(=O)c2cc(C)cc(C)c2)C(C)(C)C)cc1	inactive
CC(C)N(CCC(C(N)=O)(c1ccccc1)c1ccccn1)C(C)C (stereo not given)	inactive
COCC(C)N(C(=O)CCl)c1c(C)csc1C (stereo not given)	inactive
CCCCN(N=O)C(=N)N[N+](=O)[O-]	inactive
O=C(O)C1(c2ccc3c(c2)OC[C@H](Cc2ccc(-c4ccccc4)cc2)[C@H]3O)CCCC1	19.5 µM (active)
Clc1cccc(SC2CCNCC2)n1	inactive
Sc1ccccc1Cl	inactive
N#Cc1cc(I)c(O)c(I)c1	inactive
O=S(=O)(Cl)c1ccccc1	inactive
C[N+](C)(C)CCCl	inactive
ClCc1cccc(Cl)c1	inactive
CCC(Cl)CCl (stereo not given)	inactive
C[C@]12CC[C@H]3[C@@H](CCC4=CC(=O)CC[C@@H]43)[C@@H]1CC[C@@H]2OC(=O)CCC1CCCCC1	inactive
Nc1nc(=S)[nH][nH]1	inactive
CC/C(=N\OC/C=C/Cl)C1=C(O)CC(C2CCOCC2)CC1=O (stereo not given)	inactive
CCCCN=C=O	inactive
C=CC(=O)NCNC(=O)C=C	inactive
